# Screening results as filed in PubChem BioAssay.
# Many of the other results were omitted from the sample, so hits are more common in it than they were.
# Tb PYK inh: inhibitors of Trypanosoma brucei pyruvate kinase. 410,000 tested, 0.12% active. AID 624173. Q57TT1. Potency, µM (top dose mostly 76.8 µM), for the others: top-dose activity, negative = inhibition, hits mostly inhibitors. TbPYK enzyme, Kinase-Glo Plus ATP luminescence, 45 min; also: potency is read from the fitted curve at half-maximal effect; % is scaled to controls: 0 for no effect and ±100 for the full control effect; nearly all actives have a fitted effect of over 50% in size
#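 Luminescent Kinase-Glo Plus end-point after 45 min room-temperature reaction of T. brucei pyruvate kinase started with 130 uM ADP (final). Buffer TEA 50 mM pH 7.2 with KCl, MgCl2, BSA, Tween-20; titration-based qHTS with fitted concentration-effect curves.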
# Sm TGR block: S. mansoni TGR enzyme inhibition. purified TGR, DTNB reduction, TNB absorbance 405 nm. Potency, µM (highest dose often 114 µM), for inactives: top-dose activity change, negative = inhibition, actives largely listed as inhibitors. 360,000 tested, 3% active. AID 485364; also: potency is read from the fitted curve at half-maximal effect; % is scaled to controls: 0 for no effect and ±100 for the full control effect; nearly all actives have a fitted effect of over 60% in size
#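 Kinetic colorimetric format: TGR-catalysed, NADPH-driven DTNB reduction monitored via TNB absorbance. Enzyme dispensed at 20 nM; compound exposure 15 min at room temperature before reaction start.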
# LmPK inh: blocks Leishmania mexicana pyruvate kinase activity | Q27686 | purified LmPK, Kinase-Glo ATP luminescence, 1 h | Potency, µM (highest dose often 57.5 µM), for inactives: top-dose activity change, negative = inhibition, hits mostly inhibitors | 290,000 tested, 0.37% active | AID 1721; also: potency is read from the fitted curve at half-maximal effect; % is scaled to controls: 0 for no effect and ±100 for the full control effect
# Target sequence (Q27686 whole entry, looked up): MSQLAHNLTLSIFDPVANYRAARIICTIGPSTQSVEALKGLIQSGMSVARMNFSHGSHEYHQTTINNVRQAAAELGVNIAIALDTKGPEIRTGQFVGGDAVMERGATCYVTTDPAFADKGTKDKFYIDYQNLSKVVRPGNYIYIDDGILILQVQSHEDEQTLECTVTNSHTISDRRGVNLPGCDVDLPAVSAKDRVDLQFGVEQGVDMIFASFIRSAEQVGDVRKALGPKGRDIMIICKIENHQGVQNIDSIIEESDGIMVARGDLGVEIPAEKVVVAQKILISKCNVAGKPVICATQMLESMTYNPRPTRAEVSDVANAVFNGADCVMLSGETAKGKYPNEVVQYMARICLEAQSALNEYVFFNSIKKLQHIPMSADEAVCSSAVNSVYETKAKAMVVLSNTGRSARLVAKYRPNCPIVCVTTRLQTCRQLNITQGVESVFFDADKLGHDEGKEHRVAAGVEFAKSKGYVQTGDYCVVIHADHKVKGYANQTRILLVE
#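 ATP generated from ADP (0.1 mM) and PEP (0.5 mM) by 0.1 nM LmPK over 1 h at room temperature (pH 7.2 imidazole buffer) was detected by coupled luciferase luminescence. Values were normalized to uninhibited and no-enzyme wells.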
# Shiga toxin inh: inhibitors of Shiga toxin in Vero cells | Vero cells, Shiga toxin protein synthesis inhibition reporter | inhibition, % at 38.7 µM | 290,000 tested, 9.2% active; in the data active = inhibition mostly above about 28%, no sharp cut-off; inactive = mostly below about 43%; also: 0% is about no effect
# Giardia FBPA inh: Giardia lamblia aldolase inhibition. AID 2451. purified Giardia FBPA. 290,000 tested, 0.71% active. A8B2U2. Potency, µM (doses to about 59.6 µM), inactives show top-dose activity, negative = inhibition, hits mostly inhibitors; also: potency is read from the fitted curve at half-maximal effect; % is scaled to controls: 0 for no effect and ±100 for the full control effect; nearly all actives have a fitted effect of over 55% in size
#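 40 nM FBPA preincubated 10 min at RT with compound (up to 57.5 uM final), then substrate plus GAPDH/TPI/NAD/arsenate coupling and diaphorase/resazurin added. Fluorescence read after 20 min at RT, 525/598 nm.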
# Cycloheximide cs: counter-screen for Shiga toxin inhibitors: cycloheximide protein synthesis inhibition | max response, % | 300,000 tested, 12% active | cell reporter, cycloheximide protein synthesis inhibition counterscreen; in the data active = max response mostly above about 13%, no sharp cut-off; inactive = mostly below about 14%; also: read at 38.3 µM for the half of the compounds with a filed dose; 0% is about no effect
# Numbers without * were called inactive; u = inconclusive; x = no result given; ! = repeats disagree; [ ] = remark or other dose. Unless noted, calls follow the shape of the dose curve; as a rule, active = well fitted curve in the direction sought with a large enough effect; inconclusive = small, poorly fitted or top-dose-only effect, or another doubt; inactive = no such curve, though single readings can be large; an effect the other way counts as inactive or inconclusive.
SMILES,Tb PYK inh,Sm TGR block,LmPK inh,Shiga toxin inh,Giardia FBPA inh,Cycloheximide cs
O=C(Nc1cc([N+](=O)[O-])ccc1O)c1cccc([N+](=O)[O-])c1,5%,11%,0%,x,-9%,6
CCCCn1nc(NC(=O)c2cccs2)c2cc3cc(OC)ccc3nc21,5%,0%,3%,-3,-21%,14
CCc1ccccc1NC(=O)C1COc2ccccc2O1 (configuration not stated),-6%,u,13%,x,11%,7
CCc1ccccc1NC(=O)c1cc(-c2ccc(F)cc2)on1,0%,0%,-13%,33,5%,21
O=C(Nc1ccc(Cl)cc1)N1CCC(c2nc(-c3ccc(F)cc3)no2)CC1,-5%,10%,1%,53*,0%,35*
O=[N+]([O-])c1ccc(N=Cc2sc3ccccc3c2O)cc1,-8%,1%,-6%,108*,9%,43*
COC(=O)c1ccc(NC(=O)C(C)N2Cc3ccccc3C2=O)cc1 (configuration not stated),-2%,2%,x,x,x,x
O=C(Cc1c(O)c2ccccc2[nH]c1=O)NCc1ccccc1F,0%,-31%,1%,94*,-29%,60*
COc1cccc(NC(=O)C(C)OC(=O)CCCNC(=O)c2ccc(Cl)cc2)c1 (configuration not stated),-1%,2%,0%,100*,x,25*
COCCNC(=O)/C(C#N)=C/c1cccc(/C=C(\C#N)C(=O)NCCOC)c1,-2%,-19%,-1%,-6,-4%,-4
O=c1c2c3c(sc2nc2n1CCCC2)CCCC3,-3%,2%,-7%,42*,3%,19*
CNC[C@@H]1Oc2ccc(NS(=O)(=O)c3ccc(OC)cc3)cc2CC(=O)N([C@H](C)CO)C[C@@H]1C,-12%,x,x,x,x,x
Cc1cc(OCc2cc(C(=O)N(C)C3CCOC3)no2)cc(C)c1Cl (configuration not stated),4%,0%,6%,78*,x,49*
C=CCn1c(-c2cccc(OC)c2)nc2nc3ccccc3nc21,x,10%,1%,18,-5%,32*
CN(C)c1ccc(C(=O)OCC(=O)NCCNC(=O)COC(=O)c2ccc(N(C)C)cc2)cc1,-7%,4%,-16%,71*,x,30*
C=CCn1c(NCc2ccc(OC)cc2)nc2ccccc21,-7%,-7%,-10%,40*,-7%,18*
CCc1ccc(-n2ccc(=O)c(C(=O)O)n2)cc1,-3%,-15%,-6%,3,-4%,-1
CCCCc1nn2c(=O)cc(COC(=O)c3ccc(NC(=O)c4cccc(OC)c4)cc3)nc2s1,4%,-5%,x,x,x,x
Cn1c(C(=O)OCC(=O)NCc2ccco2)cc2sccc21,-23%,50µM*,4%,27,-4%,10
CCCCCC(=O)N1C[C@@H](n2cc(C3CC3)nn2)[C@H](O)C[C@@H]1c1ccc(OC)cc1,-5%,x,x,x,x,x
S=C(Nc1ccc2c(c1)OCO2)Nc1ccccc1Cl,0%,u,-3%,35*,-12%,24*
CN(C)c1ccc(CNc2nc(-c3ccco3)nn2S(=O)(=O)c2ccc(Cl)cc2)cc1,-8%,-8%,x,x,x,x
CSCC[C@H](NC(=O)[C@H](CC(C)C)NC(=O)[C@@H]1CCCN1C(=O)[C@H](Cc1ccccc1)NC(=O)[C@H](Cc1ccccc1)NC(=O)[C@@H]1CCC(=O)N1)C(N)=O,x,x,x,-4,0%,-2
O=C(COC(=O)/C=C/c1ccco1)Nc1ccccc1,-6%,56µM*,-8%,39,1%,14
COC(=O)CNC(c1ccccc1)c1cc(Br)ccc1NC(=O)CCN1CCOCC1 (configuration not stated),-27%,8.9µM*,0%,17,-4%,5
SMILES,Tb PYK inh,Sm TGR block,LmPK inh,Shiga toxin inh,Giardia FBPA inh,Cycloheximide cs
CN(C)CCCN(C(=O)c1ccc2c(c1)CCCC2)c1nc2c(F)cccc2s1,-15%,u,-8%,24*,u,17*
O=C(COC(=O)c1cccc(S(=O)(=O)N2CCCC2)c1)Nc1cccc(Br)c1,-3%,x,x,x,x,x
CCn1c(CNc2ccc(C(=O)O)cc2)nc2ccccc21,2%,u,8%,-2,u,-7
Cc1ccc(-c2cc(N)n(Cc3ccc(Cl)cc3)n2)cc1,-15%,0%,1%,33,-1%,22
O=C(O)CCC(=O)CCC(=O)c1ccc(Cl)cc1,-4%,28µM*,-1%,-4,3%,-3
C/C(=N\Nc1cc(C)nc(-c2ccccc2O)n1)c1ccccc1,-8%,x,7%,151,-8%,31*
O=C1CC(SCc2nc3ccccc3[nH]2)C(=O)N1c1cccc(Cl)c1 (configuration not stated),-1%,u,1%,-6,-13%,8
O=S(=O)(NCc1ccccn1)c1cc(C(F)(F)F)ccc1Cl,0%,6%,-4%,20,-6%,-2
Cn1cccc1CC(=O)N/N=C\c1c2ccccc2cc2ccccc12,7%,-32%,10%,28,0%,-3
CCOC(=O)Cc1csc(NC(=O)c2ccc(Cl)s2)n1,12%,-4%,-4%,54*,-2%,60*
Cc1nnc(SCC(=O)Nc2nc3c(s2)CC(C)CC3)s1 (configuration not stated),3%,1%,1%,60*,-14%,37*
O=C(Nc1ccc(-c2nnco2)cc1)c1ccccc1,-2%,2%,-2%,68*,0%,14*
COc1ccc(C(=O)COc2ccc(C)cc2NC(C)=O)cc1,1%,22%,0%,96*,-1%,49*
CCN(C(=O)COC(=O)/C=C/c1c(C)nn(-c2ccccc2)c1C)c1c(N)n(Cc2ccccc2)c(=O)[nH]c1=O,-3%,x,x,x,x,x
CCC(=O)N1N=C(c2cccs2)CC1c1ccc(C)cc1 (configuration not stated),-5%,-16%,-5%,-6,-6%,10
COc1ccc(Cn2ccnc2SCC(=O)NCc2ccccc2)cc1,-9%,1%,x,x,x,x
CC(=O)Nc1ccc2nc(C3CCCCC3)[nH]c2c1,5%,-10%,0%,3,x,11
O=C(Nc1cccc(Cl)c1)Nc1sccc1-c1nc2ccccc2s1,0%,-6%,5%,58,-18%,17
Cc1ccc(NC(=O)COCc2cc(-c3cccs3)on2)cc1Cl,-1%,4%,x,x,x,x
O=C(COC(=O)CCc1nc2ccccc2s1)Nc1nc(-c2ccccc2)cs1,7%,-3%,3%,47*,-4%,18*
